Measurements from PubChem BioAssay.
Calls of active or inactive are those of the source.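 How the source made its calls, unless noted: active means compound raises insulin release from rat beta cells at 5 mM glucose, no numeric limit stated; inactive means the rest.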

Columns and labels:
[1] = Wnt pathway potentiators raising nuclear beta-catenin – imaging, WNT3A-conditioned medium, mouse C2C12, NPC library, primary screen (AID 1117326; in the data active means nuclear beta-catenin stimulation mostly above about 4.2%, no sharp cut-off; inactive means mostly below about 10%; further: reference of the scale not given here); settings: stronger effect = higher value
[2] = stimulators of insulin release from INS-1E, primary screen, cell-based, 5 mM glucose, NPC library (AID 1117329); settings: rat INS-1E insulin secretion, at 10 µM, stronger effect = higher value; further: reference of the scale not given here
[3] = growth inhibition of GSK3B-pretreated HCT116 cells – cell-based, CellTiter-Glo, 0.2 to 20 µM (AID 1117336;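 active means compounds lowering colon cancer cell viability after pretreatment blocking the GSK3B kinase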); settings: HCT116 viability after GSK3B inhibitor, at 20 µM, stronger effect = higher value
[4] = inhibition of endothelial tube formation, primary screen, imaging, VEGF stimulated, CD31 staining, tube area, NPC library (AID 1117340;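 active means compound that reduces growth-factor-driven endothelial tube area in a mixed cell culture, no cutoff stated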); settings: VEGF-stimulated ADSC/ECFC co-culture, at 10 µM, stronger effect = higher value
[5] = GLP1 release stimulators, primary, NCI-H716, NPC library (AID 1117341;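 active means compound raises GLP1 secretion from the human gut endocrine cells, with no numeric limit stated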; further: reference of the scale not given here); settings: NCI-H716 cells, at 10 µM, stronger effect = higher value
[6] = HCT116 colon cancer cell growth inhibition, primary screen, CellTiter-Glo luminescence, NPC library (AID 1117342;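 active means compounds that lower survival of HCT116 colon cancer cells in the luminescence readout, no numeric limit stated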); settings: at 20 µM (top of the series)
[7] = reduced SW480 viability measured with CellTiter-Glo, NPC library, primary (AID 1117343;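 active means compounds that lower viability of the colon cancer cells in the luminescence readout, with no numeric limit stated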); settings: CellTiter-Glo luminescence; at 20 µM (top of the series) unless noted
[8] = NPC library primary testing for decreased DLD-1 cell viability via CellTiter-Glo (AID 1117346;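 active means compounds that lower survival of DLD-1 colon cancer cells in the luminescence readout, no cutoff given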); settings: DLD-1 viability, CellTiter-Glo luminescence; at 20 µM (top of the series)
[9] = target: NAD(+) hydrolase SARM1 (Homo sapiens) (UniProt Q6SZW1); experiment: blocking NAD cleavage by SARM1 SAM-TIR – cell lysate, NAD-Glo luminescence (AID 1508614;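 active means compound whose remaining NAD level is above about 45 nM, limit read from the data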); settings: SAM-TIR HEK293T lysate NADase, at 1 µM, stronger effect = higher value
[10] = MELAS cybrid and Rieske KO viability enhancers – cell-based, MELAS cybrids, Rieske KO mouse fibroblasts, CellTiter-Glo, primary screen (AID 1508586;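 active means mean z-score across replicates of 1.96 or higher in either the MELAS or the Rieske mutant cell line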;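 further: z relative to plate mean and SD of compound and empty wells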); settings: low glucose
[11] = MELAS cybrid survival, CellTiter-Glo 48 h, stronger effect = higher value
[12] = Rieske KO mouse fibroblast survival, CellTiter-Glo 72 h

Sequence of NAD(+) hydrolase SARM1 (Homo sapiens) (Q6SZW1 whole entry, looked up): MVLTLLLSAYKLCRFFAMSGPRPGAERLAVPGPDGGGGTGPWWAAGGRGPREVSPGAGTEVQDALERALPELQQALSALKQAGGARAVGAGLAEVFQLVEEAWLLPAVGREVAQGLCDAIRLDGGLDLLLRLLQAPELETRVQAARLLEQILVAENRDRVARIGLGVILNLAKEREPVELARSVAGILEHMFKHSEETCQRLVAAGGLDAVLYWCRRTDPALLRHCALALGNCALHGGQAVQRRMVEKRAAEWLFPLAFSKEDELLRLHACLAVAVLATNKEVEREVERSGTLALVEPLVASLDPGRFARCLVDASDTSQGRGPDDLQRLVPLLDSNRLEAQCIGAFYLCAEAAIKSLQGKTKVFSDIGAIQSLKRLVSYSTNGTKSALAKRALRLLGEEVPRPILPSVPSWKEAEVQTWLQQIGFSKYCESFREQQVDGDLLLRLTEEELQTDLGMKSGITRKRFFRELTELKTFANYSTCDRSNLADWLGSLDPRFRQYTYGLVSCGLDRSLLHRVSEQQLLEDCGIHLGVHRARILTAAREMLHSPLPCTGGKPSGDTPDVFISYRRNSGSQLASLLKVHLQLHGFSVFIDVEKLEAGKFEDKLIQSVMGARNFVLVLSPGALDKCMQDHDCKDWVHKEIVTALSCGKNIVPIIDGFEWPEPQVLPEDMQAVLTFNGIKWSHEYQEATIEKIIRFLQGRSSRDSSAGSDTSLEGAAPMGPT

| SMILES | nuclear beta-catenin stimulation ([1]; at 10 µM) | nuclear beta-catenin stimulation ([1]; stimulation, at 2 µM) [%] | insulin secretion stimulation [2] | viability decrease [3] | tube area decrease [4] | GLP1 secretion stimulation [5] | inhibition of viability [6] | viability decrease (inhibition) [7] | viability decrease (inhibition) [8] | remaining NAD [9] | z-score [10, 11] | z-score [10, 12] |
| --- | --- | --- | --- | --- | --- | --- | --- | --- | --- | --- | --- | --- |
| Cc1cc(CC(C)CC(C)(C)C)n(O)c(=O)c1 (stereo not given) | 43.5% (active) | 50.6 | 2.2% (inactive) | 94.2% (active) | 107% (active) | -0.7% (inactive) | 67.2% (active) | 95.7% (active) | 91.5% (active) | 10 nM (inactive) | – | – |
| Cc1cccn2c(=O)c(-c3nnn[nH]3)cnc12 | 3% (inactive) | 1.7 | -1.3% (inactive) | 2.1% (inactive) | -6.7% (inactive) | 3.6% (inactive) | 13.5% (inactive) | 8.4% (inactive) | -1.9% (inactive) | – | 0.721 (inactive) | -0.0743 |
| N[C@@H](Cc1ccc(O)cc1)C(=O)O | -2% (inactive) | -0.2 | 3.9% (inactive) | -7.6% (inactive) | 1% (inactive) | 3% (inactive) | 3.9% (inactive) | -0.8% (inactive) | -0.1% (inactive) | 10 nM (inactive) | – | – |
| Nc1c[n+](N2CCOCC2)no1 | 0.4% (inactive) | -0.3 | -1.7% (inactive) | 15.5% (inactive) | -10.8% (inactive) | -2.6% (inactive) | -13.8% (inactive) | 66.6% (active) | 20.6% (inactive) | – | – | – |
| O=C1NCCN1CCN1CCC(c2cn(-c3ccc(F)cc3)c3ccc(Cl)cc23)CC1 | 5.7% (inactive) | 0.1 | 5.2% (inactive) | 99.9% (active) | 100% (active) | -1.3% (inactive) | 100% (active) | 103% (active) | 102% (active) | – | -0.903 (inactive) | 0.239 |
| C[N+](C)(C)CC(O)CC(=O)[O-] (stereo not given) | 6.3% (inactive) | 2.6 | 3.9% (inactive) | 17.4% (inactive) | 0.3% (inactive) | -1.8% (inactive) | -0.3% (inactive) | -12.1% (inactive) | 1.7% (inactive) | 10 nM (inactive) | – | – |
| CCOc1ccccc1OCC1CNCCO1 (stereo not given) | 0.4% (inactive) | -0.3 | 1.75% (inactive) | 1.7% (inactive) | -7% (inactive) | -0.1% (inactive) | 32.4% (inactive) | -7.1% (inactive) | -5.4% (inactive) | – | 0.538 (inactive) | -0.146 |
| CCCCC(O)c1ccccc1 (stereo not given) | -0.9% (inactive) | -0.8 | -0.1% (inactive) | -9.5% (inactive) | -9.9% (inactive) | -3.9% (inactive) | 5.3% (inactive) | -5.1% (inactive) | -6% (inactive) | 10 nM (inactive) | 0.247 (inactive) | 0.0374 |
| CO/N=C(\C(=O)N[C@@H]1C(=O)N2C(C(=O)O)=C(CSc3nc(=O)c(O)nn3C)CS[C@H]12)c1csc(N)n1 | -1.8% (inactive) | -0.3 | 0% (inactive) | -26.6% (inactive) | -1.5% (inactive) | -1.7% (inactive) | -9.17% (inactive) | 8.2% (inactive) | -15.1% (inactive) | 10 nM (inactive) | – | – |
| NC(=O)N[C@@H](CCC(=O)O)C(=O)O | -0.1% (inactive) | -1 | 0.3% (inactive) | 11.1% (inactive) | -22.3% (inactive) | -2.5% (inactive) | 4.1% (inactive) | -6.5% (inactive) | 1% (inactive) | 10 nM (inactive) | – | – |
| Cc1nc2ccccc2n1Cc1ccc(Cl)cc1 | 1.3% (inactive) | 1.1 | -3.2% (inactive) | 52.8% (active) | 62% (active) | -1.7% (inactive) | 45.2% (inactive) | 74% (active) | 40.1% (inactive) | 10 nM (inactive) | – | – |
| CCCCC(CC)COC(=O)c1ccccc1O (stereo not given) | -0.1% (inactive) | -0.3 | -2% (inactive) | 9.8% (inactive) | -7.3% (inactive) | 1.9% (inactive) | 2.2% (inactive) | 50.1% (active) | 14.3% (inactive) | 10 nM (inactive) | – | – |
| COc1ccc(-n2nc(CCC(=O)N(C)O)cc2-c2ccc(Cl)cc2)cc1 | 0.6% (inactive) | 0.2 | 2.7% (inactive) | 91.8% (active) | 19.2% (inactive) | 9.1% (inactive) | 94.4% (active) | 130% (active) | 102% (active) | 10 nM (inactive) | – | – |
| CCNC(=O)/C=C/c1cccc(Br)c1 | 0.9% (inactive) | 0.6 | -2.3% (inactive) | -9.75% (inactive) | -15.1% (inactive) | -0.7% (inactive) | -8.7% (inactive) | 38% (inactive) | 15.1% (inactive) | 10 nM (inactive) | – | – |
| Cn1c(=O)c2c(ncn2CC(=O)O)n(C)c1=O | -0.1% (inactive) | -1 | 0.95% (inactive) | 20.3% (inactive) | -15.7% (inactive) | -0.7% (inactive) | 12.3% (inactive) | 0.4% (inactive) | -5.4% (inactive) | – | 0.592 (inactive) | 0.00475 |
